Compounds without any hit were thinned out: in the full panel of roughly 79,000, 15% have a hit. Active and inactive are the calls of the source. No stated cut-off is given here; in the data, active means growth inhibition above about 70%; inactive means the rest.
Tests used:
[1] = NCI Yeast Anticancer Drug Screen. Data for the rad50 strain (AID 155);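 further: 0% = growth of vehicle-only cultures of the same strain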; conditions: S. cerevisiae rad50 strain growth inhibition, active compounds read high
How it was run: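 Vehicle-treated cultures provide the reference for the growth inhibition reported for compound-exposed, repair-deficient yeast.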

[2] = NCI Yeast Anticancer Drug Screen. Data for the mec2-1 strain (AID 157); conditions: S. cerevisiae mec2-1 strain, active compounds read high
How it was run: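 Yeast mec2-1 mutant treated with compound. Readout: growth inhibition vs vehicle controls.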

[3] = NCI Yeast Anticancer Drug Screen. Data for the sgs1 mgt1 strain (AID 161);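 further: 0% = growth of cultures given vehicle only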; conditions: S. cerevisiae sgs1 mgt1 strain, active compounds read high
How it was run: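 Mutant yeast exposed to compound; growth scored against vehicle-only wells.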

[4] = NCI Yeast Anticancer Drug Screen. Data for the cln2 rad14 strain (AID 165);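 further: 0% = growth equal to vehicle treated cultures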; conditions: S. cerevisiae cln2 rad14 strain, active compounds read high
How it was run: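 cln2 rad14 yeast strain; compound exposure; growth inhibition read vs vehicle controls.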

[5] = NCI Yeast Anticancer Drug Screen. Data for the bub3 strain (AID 167); conditions: S. cerevisiae bub3 mutant strain, active compounds read high
How it was run: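 Mutant yeast screening strain plus compound; vehicle-treated cultures serve as the 0% inhibition reference.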

[6] = NCI Yeast Anticancer Drug Screen. Data for the mlh1 rad18 strain (AID 175); conditions: S. cerevisiae mlh1 rad18 strain growth inhibition, active compounds read high
How it was run: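 Yeast w/ defined DNA-repair lesions; compound exposure; growth vs vehicle controls → % inhibition.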

[7] = at 5.0 µM (retest, dose inferred, filed as 0.5)
[8] = at 50.0 µM (retest, dose inferred, filed as 5.0)

Measured: growth inhibition

Clc1ccc(CCN2CCOCC2)c(Cl)c1
inactive: [1]; [7] 4% | [1]; [8] 27% | [1]; at 50.0 µM 62.9% | [2]; [7] 0% | [2]; [8] 16% | [2]; at 50.0 µM 34.1% | [3]; [7] 0% | [3]; [8] 42% | [3]; at 50.0 µM 54.4% | [4]; [7] 31% | [4]; [8] 30% | [4]; at 50.0 µM 58.5% | [5]; [7] 23% | [5]; [8] 54% | [5]; at 50.0 µM 34.5% | [6]; [7] 5% | [6]; [8] 55% | [6]; at 50.0 µM 64.9%

CCOP(=S)(OCC)SC(O)(C(F)F)C(F)F
inactive: [1]; [7] 5% | [1]; [8] 34% | [1]; at 50.0 µM 28.8% | [2]; [7] -3% | [2]; [8] 54% | [2]; at 50.0 µM 22.9% | [3]; [7] 3% | [3]; [8] 62% | [3]; at 50.0 µM 42% | [4]; [7] -3% | [4]; [8] 32% | [4]; at 50.0 µM 22.4% | [5]; [7] -2% | [5]; [8] 69% | [5]; at 50.0 µM 39.4% | [6]; [7] 0% | [6]; at 50.0 µM 30.7%
active: [6]; [8] 78%

[C-]#[O+].[C-]#[O+].[C-]#[O+].[Cl-].[Ru+2].c1ccc([PH+](CC[PH+](c2ccccc2)c2ccccc2)CC[PH+](c2ccccc2)c2ccccc2)cc1
active: [1]; [8] 98% | [1]; at 50.0 µM 91% | [2]; [8] 99% | [2]; at 50.0 µM 92.8% | [3]; [8] 99% | [3]; at 50.0 µM 93.1% | [4]; [8] 97% | [4]; at 50.0 µM 92.2% | [5]; [8] 98% | [5]; at 50.0 µM 92.4% | [6]; [8] 97% | [6]; at 50.0 µM 91.1%
inactive: [1]; [7] 50% | [2]; [7] 45% | [3]; [7] 55% | [4]; [7] 36% | [5]; [7] 50% | [6]; [7] 56%

[Cl][Hg][CH2]CC1CC=CCC1 (configuration not stated)
active: [1]; [7] 99% | [1]; [8] 99% | [1]; at 50.0 µM 99.2% | [2]; [7] 100% | [2]; [8] 100% | [2]; at 50.0 µM 99.5% | [3]; [7] 100% | [3]; [8] 99% | [3]; at 50.0 µM 99.6% | [4]; [7] 100% | [4]; [8] 99% | [4]; at 50.0 µM 99.5% | [5]; [7] 99% | [5]; [8] 99% | [5]; at 50.0 µM 99.6% | [6]; [7] 100% | [6]; [8] 100% | [6]; at 50.0 µM 99.5%

c1ccc(NC2=NCCN2)nc1
active: [1]; [8] 82% | [2]; [8] 99% | [3]; [8] 70% | [5]; [8] 84% | [6]; [8] 98%
inactive: [1]; [7] -4% | [1]; at 50.0 µM 14.4% | [2]; [7] -26% | [2]; at 50.0 µM 34.2% | [3]; [7] 11% | [3]; at 50.0 µM 62.3% | [4]; [7] 24% | [4]; [8] 49% | [4]; at 50.0 µM 0.35% | [5]; [7] -8% | [5]; at 50.0 µM 25.4% | [6]; [7] -13% | [6]; at 50.0 µM 15.2%

[Cl][Sn]([c]1ccccc1)[c]1ccccc1
active: [1]; [8] 93% | [1]; at 50.0 µM 80.8% | [2]; [8] 96% | [2]; at 50.0 µM 85.8% | [3]; [8] 99% | [3]; at 50.0 µM 89% | [4]; [8] 97% | [5]; [8] 98% | [5]; at 50.0 µM 87.8% | [6]; [8] 90% | [6]; at 50.0 µM 83.5%
inactive: [1]; [7] 41% | [2]; [7] 30% | [3]; [7] 56% | [4]; [7] 34% | [4]; at 50.0 µM 54.2% | [5]; [7] 57% | [6]; [7] 30%

COc1cc(C=Nc2cc[c]([Hg][O]C(C)=O)cc2)ccc1O
inactive: [1]; [7] 4% | [1]; [8] 23% | [2]; [7] -1% | [2]; [8] 67% | [3]; [7] 2% | [3]; [8] 67% | [4]; [7] -4% | [4]; [8] 22% | [5]; [7] 3% | [6]; [7] 0% | [6]; [8] 56%
active: [1]; at 50.0 µM 99.5% | [2]; at 50.0 µM 99.5% | [3]; at 50.0 µM 99.4% | [4]; at 50.0 µM 99.3% | [5]; [8] 75% | [5]; at 50.0 µM 99.3% | [6]; at 50.0 µM 99.3%

Cc1ccc([PH+](c2ccc(C)cc2)c2ccc(C)cc2)cc1.Cc1ccc([PH+](c2ccc(C)cc2)c2ccc(C)cc2)cc1.[Cl][Hg][Cl]
active: [1]; [7] 98% | [1]; [8] 95% | [2]; [7] 99% | [2]; [8] 98% | [2]; at 50.0 µM 97.2% | [3]; [7] 99% | [3]; [8] 95% | [3]; at 50.0 µM 99.5% | [4]; [7] 93% | [4]; [8] 96% | [5]; [7] 98% | [5]; [8] 95% | [5]; at 50.0 µM 99.3% | [6]; [7] 99% | [6]; [8] 94% | [6]; at 50.0 µM 95.9%
inactive: [1]; at 50.0 µM 47.6% | [4]; at 50.0 µM 29.3%

CCCCC1CCCCCCc2[nH]c(/C=C3\N=C(c4ccc[nH]4)C=C3OC)cc21 (configuration not stated)
active: [1]; [8] 91% | [1]; at 50.0 µM 82.3% | [2]; [8] 93% | [2]; at 50.0 µM 86.5% | [3]; [8] 93% | [3]; at 50.0 µM 84.8% | [4]; [8] 94% | [4]; at 50.0 µM 81.2% | [5]; [8] 93% | [5]; at 50.0 µM 81.9% | [6]; [8] 90% | [6]; at 50.0 µM 80.5%
inactive: [1]; [7] 24% | [2]; [7] 23% | [3]; [7] 45% | [4]; [7] 39% | [5]; [7] 29% | [6]; [7] 34%
